HP1b chromo inh: blocks HP1-beta chromodomain binding to methylated histone tails. AlphaScreen HP1-beta / biotin-H3K9me3 peptide binding. Potency, µM (series often up to 114 µM), hits mostly inhibitors. 390,000 compounds, 0.56% hits. AID 540317; note: nearly all actives have a fitted effect of over 70% in size
Target sequence (P83916 whole entry, looked up): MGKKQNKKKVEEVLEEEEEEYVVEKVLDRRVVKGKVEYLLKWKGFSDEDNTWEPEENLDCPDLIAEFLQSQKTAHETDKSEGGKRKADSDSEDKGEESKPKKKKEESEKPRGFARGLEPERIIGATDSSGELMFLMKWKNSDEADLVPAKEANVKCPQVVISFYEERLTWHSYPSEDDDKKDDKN
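Compound inhibition of the preformed complex between 50 nM HP1-beta and 50 nM biotinylated H3K9me3 peptide was read by AlphaScreen. Buffer was PBS pH 7.4 with 0.01% Tween-20. Incubations ran 30 min at room temperature, with 10 ug/mL donor/acceptor beads.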
G9a block: blocks human histone lysine methyltransferase G9a. AID 504332. G9a H3K9 monomethylation, AlphaScreen, 2 h. Potency, µM (series often up to 102 µM), most hits filed as inhibitors. 350,000 compounds, 8.8% hits. Q96KQ7; note: nearly all actives have a fitted effect of over 75% in size
Target sequence (Q96KQ7 913-1193 limits assumed): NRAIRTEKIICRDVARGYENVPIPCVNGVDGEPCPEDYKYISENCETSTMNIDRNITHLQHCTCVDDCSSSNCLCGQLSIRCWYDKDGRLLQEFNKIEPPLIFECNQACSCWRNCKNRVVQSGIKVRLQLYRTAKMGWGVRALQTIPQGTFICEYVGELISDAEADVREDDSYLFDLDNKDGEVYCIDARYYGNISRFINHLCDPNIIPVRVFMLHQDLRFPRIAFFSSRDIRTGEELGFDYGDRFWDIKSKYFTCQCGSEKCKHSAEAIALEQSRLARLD
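AlphaScreen detection with an anti-monomethyl H3K9 antibody quantified product after a 2 h room-temperature reaction containing 500 nM biotinylated H3K9 peptide, 20 µM SAM and 20 nM enzyme, which had been preincubated 15 min with compound.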
PI5P4K alpha inh: inhibitors of human PI5P4K alpha; P48426; PI5P4Kalpha enzyme, ADP-Glo luminescence, 60 min; active compounds read low; max response, %; 330,000 compounds, 1.2% hits; AID 652105; active = max response of -50% or lower; inconclusive = between -30% and -50%; inactive = -30% or higher; note: value at the top dose of about 77 µM
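ADP-Glo luminescence end-point after a 60 min room-temperature kinase reaction. PI5P4Kalpha and substrate in HEPES pH 7.4 buffer with EGTA, 0.1% CHAPS and 5% DMSO; ATP at 5 microM final.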
JMJD2A Tudor: JMJD2A Tudor domain (human) inhibition; O75164; AlphaScreen JMJD2A-Tudor / H3K4me3 peptide binding; Potency, µM (highest dose often 114 µM), usual class: inhibitors; 390,000 compounds, 4.4% hits; note: nearly all actives have a fitted effect of over 50% in size
L3MBTL1 inh: L3MBTL1 (human) inhibition | Potency, µM (titrated, usually from 57.1 µM), most hits filed as inhibitors | 230,000 compounds, 0.66% hits | AlphaScreen L3MBTL1–H3K9me1 peptide binding; note: nearly all actives have a fitted effect of over 60% in size
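Displacement of a biotinylated histone H3(1-15) peptide monomethylated at Lys9 (75 nM) from L3MBTL1 (50 nM) was measured by AlphaScreen after a 30 min room-temperature compound incubation; cefsulodin titration served as intraplate control.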
BAZ2B inh: BAZ2B (human) inhibition | AlphaScreen BAZ2B-H3K14Ac peptide displacement | Potency, µM (titrated, usually from 114 µM), hits mostly inhibitors | 360,000 compounds, 4.4% hits | AID 504333; note: nearly all actives have a fitted effect of over 60% in size
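AlphaScreen luminescence quantifies BAZ2B engagement of H3K14Ac peptide; the protein and biotinylated peptide are both at 50 nM final, buffer PBS pH 7.4 with 0.01% Tween-20, all steps at room temperature.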
A number is an active result; [ ] = dose if it differs, or a comment. Compounds with a hit are over-represented: about 11% of the library has one in this group of screens. Unless noted, calls come from the whole dose curve; as a rule, active = well fitted inhibition curve with a large enough effect; inconclusive = small, poorly fitted or top-dose-only effect; inactive = no such curve, though single readings can be large or run the other way.

How did CN1c2ccccc2N(C)C1(C)c1cccc2ccccc12 do in these assays?
HP1b chromo inh: inconclusive; G9a block: 1.4µM; PI5P4K alpha inh: inactive; JMJD2A Tudor: 45µM; L3MBTL1 inh: inactive; BAZ2B inh: inconclusive

Results for CCCCOC(=O)c1ccc(NC(=O)c2ccc3c(c2)CCN3S(C)(=O)=O)cc1 ?
HP1b chromo inh: inactive; G9a block: inactive; JMJD2A Tudor: inactive; BAZ2B inh: inactive

Results for O=C1c2ccccc2C(=O)N1c1ccccn1 ?
HP1b chromo inh: inactive; JMJD2A Tudor: inactive

Results for O=C(CN1CCN(Cc2ccccc2Cl)C1=O)N1CCCCCC1 ?
HP1b chromo inh: inactive; G9a block: inactive; PI5P4K alpha inh: inactive; JMJD2A Tudor: inactive; BAZ2B inh: inactive

Results for COc1ccc(C(=O)CCC(=O)Nc2cc(Cl)c(O)c(Cl)c2)cc1 ?
HP1b chromo inh: inactive; G9a block: inactive[2.33 µM]; PI5P4K alpha inh: -77; JMJD2A Tudor: inactive; BAZ2B inh: inactive

What do the screens show for `C/C=C(\C)CN1CCN(c2cccc(C)c2C)CC1`?
HP1b chromo inh: inactive; G9a block: inactive; JMJD2A Tudor: inactive; L3MBTL1 inh: inactive; BAZ2B inh: inactive

How did O=C(Cn1cc(SCc2ccc(F)cc2)c2ccccc21)N1CCCC1 do in these assays?
HP1b chromo inh: inactive; G9a block: inactive; JMJD2A Tudor: inactive; BAZ2B inh: inactive

What do the screens show for `CCn1c2ccc(F)cc2c2nnc(NN)nc21`?
HP1b chromo inh: inactive; G9a block: 50µM; PI5P4K alpha inh: inactive; JMJD2A Tudor: inconclusive; L3MBTL1 inh: inactive; BAZ2B inh: inconclusive

Results for COC(=O)c1c(NC(=O)c2ccc(S(=O)(=O)N3CCCCC3)cc2)sc2c1CCN(C)C2 ?
HP1b chromo inh: inactive; G9a block: inconclusive; JMJD2A Tudor: inactive; BAZ2B inh: inactive

What do the screens show for `CCOC(=O)c1ccc(NC(=O)CSc2ccc(-c3sc(C)nc3C)nn2)cc1`?
HP1b chromo inh: inactive; G9a block: inactive; JMJD2A Tudor: inactive; BAZ2B inh: inactive

What do the screens show for `Cc1ccc(C(=O)N/C(=C\c2ccc(-c3ccccc3[N+](=O)[O-])o2)C(=O)NCCN(C)C)cc1`?
HP1b chromo inh: inconclusive; PI5P4K alpha inh: inactive; JMJD2A Tudor: 56µM; L3MBTL1 inh: inactive; BAZ2B inh: inactive

What do the screens show for `O=C(NO)c1cc(OCC(F)(F)F)ccc1OCC(F)(F)F`?
HP1b chromo inh: inactive; G9a block: 79.4µM; PI5P4K alpha inh: inactive; JMJD2A Tudor: inactive; L3MBTL1 inh: inactive; BAZ2B inh: inactive

Results for CC(=O)N1c2ccc(Cl)cc2C2C=CCC2C1c1cccc2ccccc12 (stereo not given) ?
HP1b chromo inh: inactive; G9a block: 13µM; PI5P4K alpha inh: inactive; JMJD2A Tudor: inactive; L3MBTL1 inh: inconclusive; BAZ2B inh: inactive

What do the screens show for `Cc1csc(=Nc2cccnc2)n1Cc1ccco1`?
HP1b chromo inh: inactive; G9a block: inactive; PI5P4K alpha inh: inactive; JMJD2A Tudor: inactive; BAZ2B inh: 44.7µM

How did O=C(Nc1ccc(N2CCCC2)c(Cl)c1)c1ccc(Br)o1 do in these assays?
HP1b chromo inh: inactive; G9a block: 14µM; JMJD2A Tudor: inconclusive; L3MBTL1 inh: inactive; BAZ2B inh: inconclusive

How did O=C(NC(=S)N1CCN(c2ccccn2)CC1)c1ccco1 do in these assays?
HP1b chromo inh: inactive; G9a block: 56µM; PI5P4K alpha inh: inactive; JMJD2A Tudor: inactive; L3MBTL1 inh: inactive; BAZ2B inh: inconclusive

How did CC(Oc1ccccc1)C(=O)Nc1nc2ccc(S(N)(=O)=O)cc2s1 (stereo not given) do in these assays?
HP1b chromo inh: inactive; G9a block: inactive; JMJD2A Tudor: inactive; BAZ2B inh: inactive

What do the screens show for `O=C(CSc1nccn1Cc1ccc(Cl)cc1)Nc1ccc2c(c1)OCCO2`?
HP1b chromo inh: inactive; G9a block: inconclusive; JMJD2A Tudor: 50.1µM; BAZ2B inh: inconclusive

What do the screens show for `CN(C)CCCN(C(=O)c1ccc(S(=O)(=O)N(C)Cc2ccccc2)cc1)c1nc2c(F)cccc2s1`?
HP1b chromo inh: inactive; G9a block: inactive; PI5P4K alpha inh: inactive; JMJD2A Tudor: inconclusive; BAZ2B inh: inconclusive

How did COc1ccc2nc(NC(=O)c3ccc(-c4cccc([N+](=O)[O-])c4)o3)sc2c1 do in these assays?
G9a block: inconclusive; L3MBTL1 inh: inactive; BAZ2B inh: 79µM

How did COc1ccc2c(c1)c(=O)c(C(=O)c1ccc(F)cc1)cn2CC(=O)Nc1ccc2c(c1)OCO2 do in these assays?
HP1b chromo inh: inactive; G9a block: inactive; JMJD2A Tudor: inactive; BAZ2B inh: inactive

How did COc1cccc(NC(=O)Cn2cc(C(=O)C3CCCCC3)c3ccccc32)c1 do in these assays?
HP1b chromo inh: inactive; G9a block: inactive; JMJD2A Tudor: inactive; BAZ2B inh: inactive

What do the screens show for `CCOc1cc(CNCc2cc(OC)cc(OC)c2)ccc1OC`?
HP1b chromo inh: inconclusive; G9a block: 40µM; PI5P4K alpha inh: inactive; JMJD2A Tudor: 1µM; L3MBTL1 inh: inactive; BAZ2B inh: inconclusive

How did COC(=O)CN1CC(=O)N(c2ccccc2)C1=S do in these assays?
HP1b chromo inh: inactive; G9a block: inactive; PI5P4K alpha inh: inactive; JMJD2A Tudor: inactive; L3MBTL1 inh: inactive; BAZ2B inh: inactive

What do the screens show for `Clc1cccc(-c2ccc3ncnc(NCc4ccc5c(c4)OCO5)c3c2)c1`?
G9a block: inactive[12.7 µM]; L3MBTL1 inh: inactive; BAZ2B inh: inactive

How did Cc1cc(NC(=O)CN(C)CCOc2ccccc2)ccc1Br do in these assays?
HP1b chromo inh: inconclusive; G9a block: inactive; PI5P4K alpha inh: inactive; JMJD2A Tudor: 0.794µM; BAZ2B inh: 35.5µM

What do the screens show for `Cc1ccccc1NC(=S)NCc1ccc2[nH]c3c(c2c1)CCCC3`?
HP1b chromo inh: inconclusive; G9a block: 39.8µM; PI5P4K alpha inh: inactive; JMJD2A Tudor: 39.8µM; L3MBTL1 inh: inconclusive; BAZ2B inh: 39.8µM

How did CC(C)(C)C1C/C(=C/c2ccccn2)C(=O)/C(=C/c2ccccn2)C1 (stereo not given) do in these assays?
HP1b chromo inh: inactive; G9a block: inconclusive; PI5P4K alpha inh: inactive; JMJD2A Tudor: inactive[11.4 µM]; BAZ2B inh: inconclusive

How did O=Cc1cccn1-c1ccccc1 do in these assays?
HP1b chromo inh: inactive; G9a block: inactive; PI5P4K alpha inh: inactive; JMJD2A Tudor: inactive; BAZ2B inh: inactive

How did Cc1[nH]n(-c2ccccc2)c(=O)c1C=Nc1ccc(S(N)(=O)=O)cc1 do in these assays?
HP1b chromo inh: inactive; G9a block: inconclusive; PI5P4K alpha inh: inactive; JMJD2A Tudor: inactive; BAZ2B inh: inactive

What do the screens show for `NC(=O)NC(=O)CC1S/C(=N/N=C2\CSC(=O)N2)NC1=O` (stereo not given)?
HP1b chromo inh: inactive; G9a block: 0.794µM; PI5P4K alpha inh: inactive; JMJD2A Tudor: 8.91µM; L3MBTL1 inh: inconclusive; BAZ2B inh: 3.16µM

Compound activity from PubChem.
